Hits are enriched below; roughly 12% of the tested compounds scored in any of these assays.
AmpC inh no detg: blocks E. coli AmpC beta-lactamase in detergent-free assay. P00811. AmpC nitrocefin hydrolysis, absorbance 480 nm, 0.0001% Triton. Potency, µM (doses to about 57.1 µM), for inactives: at the top dose activity change, negative = inhibition, usual class: inhibitors. 330,000 compounds, 0.52% hits;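 also: plate controls were no compound for no effect and no enzyme for full effect; nearly all actives have a fitted effect of over 20% in size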
Target sequence (P00811 whole entry, looked up): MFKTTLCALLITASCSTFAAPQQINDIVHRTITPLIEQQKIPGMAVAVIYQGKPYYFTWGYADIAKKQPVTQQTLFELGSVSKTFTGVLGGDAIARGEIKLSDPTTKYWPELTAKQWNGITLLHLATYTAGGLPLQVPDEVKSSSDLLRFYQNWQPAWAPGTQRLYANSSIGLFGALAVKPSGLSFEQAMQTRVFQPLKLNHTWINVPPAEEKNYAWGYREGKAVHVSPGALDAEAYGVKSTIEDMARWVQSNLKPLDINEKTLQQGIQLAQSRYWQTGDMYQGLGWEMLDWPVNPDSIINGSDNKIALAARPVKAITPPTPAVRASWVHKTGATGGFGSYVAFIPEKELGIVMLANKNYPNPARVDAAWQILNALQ
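AmpC (5.3 nM in the dispensed reagent) in 20 mM phosphate pH 7.0 with 0.01% (detergent screen) or 0.0001% Triton X-100 was preincubated with compounds for 15 min at room temperature. Nitrocefin was then added from an 800 uM solution, and hydrolysis was followed at 480 nm.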
Sm TGR block: blocks Schistosoma mansoni thioredoxin glutathione reductase. Q962Y6. purified TGR, DTNB reduction, TNB absorbance 405 nm. Potency, µM (series often up to 114 µM), without a hit: top-dose activity change, negative = inhibition, most hits filed as inhibitors. 360,000 compounds, 3% hits. AID 485364; also: % is scaled to controls: 0 for no effect and ±100 for the full control effect; nearly all actives have a fitted effect of over 60% in size
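First, TGR (20 nM dispensed) and NADPH were mixed with compound. Second, a 15 min room-temperature incubation followed. Third, further NADPH and then DTNB were added to start the reaction. Finally, TNB absorbance was monitored kinetically.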
SARS PLpro yeast: SARS-CoV PLP inhibition in yeast; S. cerevisiae expressing SARS-CoV PLpro, growth rescue; Potency, µM (series often up to 32.9 µM), for inactives: at the highest dose activity, positive = growth rescue, hits mostly activators; 330,000 compounds, 0.19% hits; AID 485353; calls by dose curve; also: 0% is about no effect; nearly all actives have a fitted effect of over 55% in size
Pf growth 48h: P. falciparum growth inhibition at 48 hours (one generation). P. falciparum luciferase growth in erythrocytes, 48 h. Potency, µM (highest dose often 28.7 µM), inactives show top-dose activity change, negative = inhibition, most hits filed as inhibitors. 310,000 compounds, 5.9% hits. AID 504832; also: % is scaled to controls: 0 for no effect and ±100 for the full control effect
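Cell-based growth assay: transgenic P. falciparum expressing firefly luciferase, cultured in red cells within RPMI 1640 containing 0.5% w/v Albumax, 24 mM bicarbonate and gentamycin. A drop in luciferase activity indicates inhibition.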
AmpC inh detg: blocks E. coli AmpC beta-lactamase in detergent assay; AmpC hydrolysis of nitrocefin, absorbance 480 nm, 0.01% Triton; AID 485294; Potency, µM (highest dose often 114 µM), for inactives: at the top dose activity change, negative = inhibition, actives largely listed as inhibitors; 370,000 compounds, 0.041% hits;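 also: 0% = no-compound wells and -100% = no-enzyme wells; nearly all actives have a fitted effect of over 25% in size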
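AmpC (5.3 nM in the dispensed reagent) in 20 mM phosphate pH 7.0 with 0.01% (detergent screen) or 0.0001% Triton X-100 was preincubated with compounds for 15 min at room temperature. Nitrocefin was then added from an 800 uM solution, and hydrolysis was followed at 480 nm.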
Pf growth 96h: P. falciparum growth inhibition at 96 hours | P. falciparum luciferase reporter growth, 96 h | Potency, µM (doses to about 28.7 µM), for inactives: at the top dose activity change, negative = inhibition, hits mostly inhibitors | 320,000 compounds, 6.9% hits | AID 504834; also: % is scaled to controls: 0 for no effect and ±100 for the full control effect
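Two parasite generations (96 h, 37 C, 5% CO2) of compound exposure in infected erythrocytes (0.05% parasitemia, 2% hematocrit). Luciferase-reporter P. falciparum; decreased luminescence indicates inhibited growth, aimed at apicoplast-acting delayed death.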
* = called active by the depositor; i = inactive; ? = inconclusive; / = not tested or not shown; [ ] = remark or other dose. Unless noted, calls follow the shape of the dose curve; as a rule, active = well fitted curve in the direction sought with a large enough effect; inconclusive = small, poorly fitted or top-dose-only effect, or another doubt; inactive = no such curve, though single readings can be large; an effect the other way counts as inactive or inconclusive. Potency is read from the fitted curve at half-maximal effect.

SMILES | AmpC inh no detg | Sm TGR block | SARS PLpro yeast | Pf growth 48h | AmpC inh detg | Pf growth 96h
COCCN=c1scc(-c2ccco2)n1/N=C/c1ccc(O)c(O)c1O | ? | 13µM* | ? | ? | -5% | ?
CN1CCN(c2ccc(NC(=O)c3ccc(-c4cccc([N+](=O)[O-])c4)o3)cc2)CC1 | -16%[2.29 µM] | 3% | 0% | 1.5µM* | 1% | 0%
COc1ccc(CC(=O)Nc2c3c(nn2-c2cccc(C)c2C)CS(=O)C3)cc1OC (configuration not stated) | -7% | 3% | 0% | 16% | ? | 2.6µM*
CC(NC(=O)c1ccc(Br)o1)C1CC2CCC1C2 (configuration not stated) | -29% | -2% | -1% | -8% | 3% | 1µM*
COC(=O)c1ccccc1NC(=O)c1cc(CN2CCOCC2)on1 | / | -1% | / | / | 22% | /
COc1cccc(C(C[N+](=O)[O-])c2c(C)[nH]n(-c3ccccc3)c2=O)c1 (configuration not stated) | -42% | 35µM* | -72% | 8% | -12% | 1%
COc1ccc(N2CCN(S(=O)(=O)c3cn(C)cn3)CC2)cc1 | -20% | -5% | 6% | 25% | -5% | 3%
COc1ccccc1NC(=O)NCC1CC1(Cl)Cl (configuration not stated) | -15% | 6% | -3% | -11% | ? | ?
C=C1C[C@H]2[C@@H]3C=C(C)C4=CC(=O)CC[C@]4(C)[C@H]3CC[C@]2(C)[C@@]1(OC(C)=O)C(C)=O | 156% | ? | / | 9.3µM* | -5% | ?
O=C(COc1cccc(Br)c1)Nc1ccc(Cl)c(S(=O)(=O)N2CCOCC2)c1 | -12% | / | -1% | / | / | /
O=C(COC(=O)C1(c2cccc(F)c2)CCCC1)NCc1ccc2c(c1)OCO2 | -31% | 7% | -1% | 13% | -9% | 2%
CC1(C)CC2CC(C)(CN2/C=N/c2sc3c(c2C#N)CC(C)(C)NC3(C)C)C1 (configuration not stated) | 157% | 27% | 0% | ? | -4% | ?
CCCOc1ccc(C2C(C(=O)c3ccc(C)o3)=C(O)C(=O)N2CCN2CCOCC2)cc1OC (configuration not stated) | 45% | 40µM* | 1% | 41% | 0% | ?
COc1ccc(N2CCN(C(=O)CN3C(=O)CSc4c3c(C)nn4-c3ccccc3)CC2)cc1 | / | 0% | / | / | 26% | /
COc1ccc(N2CCN(C(=O)c3ccc4c(c3)NC(=O)C(CSCc3c(F)cccc3Cl)N4)CC2)cc1 (configuration not stated) | -16% | 56µM* | -1% | -22% | ? | 36%
COc1ccc(N2CCN(c3nc4ccccc4n4c(C)nnc34)CC2)cc1 | / | 5% | / | / | 16% | /
N#Cc1nc(-c2ccc(F)cc2)oc1N1CCC(C(N)=O)CC1 | 5% | -8% | 1% | 3% | -4% | -19%
COCCN1CCN(C(=O)C2CCC(=O)N(CCc3ccccc3)C2)CC1 (configuration not stated) | -1% | -6% | / | 43% | ? | 9.3µM*
Cc1oc(-c2ccccc2)nc1CS(=O)CC(=O)N1CCc2ccccc2C1 (configuration not stated) | 29% | 3.2µM* | -5% | / | -19% | 38%
CCCS(=O)(=O)c1c(S(=O)(=O)CCC)c2c(N)cccn2c1C(=O)c1ccc(Br)cc1 | ? | ? | -3% | 12µM* | 2% | -24%
Cc1cccc(CS(=O)(=O)Cc2ccc(C(=O)NCCN3CCCCC3C)o2)c1 (configuration not stated) | 4% | 35µM* | 4% | -24% | ? | 19%
CCOC(=O)N1c2ccccc2Sc2ccccc21 | -4% | 4% | 0% | ? | 1% | 1%
Cc1cccc(C)c1NC(=O)NNC(=O)c1cc(C(C)(C)C)nn1Cc1ccccc1 | -13% | 8% | 0% | ? | -5% | ?

Assay outcomes: PubChem BioAssay, National Center for Advancing Translational Sciences (NCATS)
